High-throughput results as filed in PubChem BioAssay.
Sampled rows, rich in hits. Any-hit rate of the full collection: about 10%.
3T3 cytotox: Cytotoxic Profiling in NIH 3T3 Cell Line of Diverse Libraries Using Quantitative High-Throughput Screening; NIH 3T3 viability, CellTiter-Glo ATP luminescence, 48-72 h; AID 1345082, 2018; 94,000 tested, 4.3% active; Potency, µM (highest dose often 96.7 µM), most hits filed as inhibitors; note: nearly all actives have a fitted effect of over 55% in size
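Viability of NIH 3T3 cells after 48 or 72 hr compound treatment at 37 °C was assessed by CellTiter-Glo, with luminescence imaged following a 10 min room-temperature step.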
hNpr1 antagonist: Natriuretic polypeptide receptor (hNpr1) antagonism - Primary qHTS. 76,000 tested, 1.6% active. Potency, µM (titrated, usually from 46.3 µM), usual class: inhibitors. HEK293 hNpr1 GloSensor cGMP, ANP-stimulated luminescence. Atrial natriuretic peptide receptor 1 (Homo sapiens), P16066; calls by dose curve; note: nearly all actives have a fitted effect of over 60% in size
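HEK293 cells stably expressing human Npr1 and cGMP GloSensor pGS-40F, loaded 2 h with 2% GloSensor reagent, given compound 30 min at room temperature. Luminescence read before and 20 min after 0.1 nM hNppA.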
HEK cytotox: Cytotoxic Profiling in HEK 293 Cell Line of Diverse Libraries Using Quantitative High-Throughput Screening; HEK 293 viability, ATP luminescence (CellTiter-Glo), 48-72 h; Potency, µM (series often up to 115 µM), actives largely listed as inhibitors; 94,000 tested, 6.6% active; AID 1345083, 2018; note: nearly all actives have a fitted effect of over 60% in size
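Luminescence from cellular ATP, measured with CellTiter-Glo, indicates HEK 293 viability. Cells plated at 250 cells/well are treated with compound for 48 or 72 hr at 37 degree Celsius before reagent addition.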
Luciferase inh: Firefly luciferase inhibition profiling of diverse chemical library using quantitative high-throughput screening | Luciferin 4-monooxygenase (Photinus pyralis), P08659 | purified P. pyralis luciferase, luminescence, biochemical | Potency, µM (doses to about 115 µM), hits mostly inhibitors | 76,000 tested, 2.5% active | AID 1347043, 2019; note: nearly all actives have a fitted effect of over 65% in size
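Luminescence read by CCD imaging after purified firefly luciferase (10nM final) was added to substrate buffer holding 10uM D-luciferin and 10uM ATP, pH 7.5, pre-dosed with compound.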
GPT2 inhibitor: Primary qHTS assay for inhibitors of Glutamate pyruvate transaminase 2 (GPT2); Recombinant GPT2, coupled pyruvate oxidase/HRP Amplex Red fluorescence; Potency, µM (doses to about 57.7 µM), most hits filed as inhibitors; 100,000 tested, 0.25% active; AID 1671188, 2021; note: nearly all actives have a fitted effect of over 60% in size
Target sequence (Q8TD30 whole entry, looked up): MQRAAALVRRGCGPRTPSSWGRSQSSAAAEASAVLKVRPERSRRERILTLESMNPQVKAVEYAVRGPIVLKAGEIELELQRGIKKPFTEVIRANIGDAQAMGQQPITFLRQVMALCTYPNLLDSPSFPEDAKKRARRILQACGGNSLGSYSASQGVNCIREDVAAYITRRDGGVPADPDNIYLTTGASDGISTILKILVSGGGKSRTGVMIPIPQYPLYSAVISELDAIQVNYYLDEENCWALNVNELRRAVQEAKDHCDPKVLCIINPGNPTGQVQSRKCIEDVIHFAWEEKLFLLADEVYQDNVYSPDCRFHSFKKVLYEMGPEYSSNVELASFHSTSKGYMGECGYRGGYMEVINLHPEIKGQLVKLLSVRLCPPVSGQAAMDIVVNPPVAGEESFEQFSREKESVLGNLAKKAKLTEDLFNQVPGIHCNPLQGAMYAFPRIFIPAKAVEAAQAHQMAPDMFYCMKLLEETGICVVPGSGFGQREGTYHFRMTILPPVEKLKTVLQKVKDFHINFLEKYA
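GPT2 10ng/uL, a-KG 250uM, L-Ala 2mM, HEPES pH7.5 + 0.0001% Tween; 30 min RT. Then Amplex mix (PO/HRP/ThPP), 30 min RT dark, fluorescence. AOA 50uM used as positive control.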
NPR1 antag cnf: Natriuretic polypeptide receptor (hNpr1) antagonism - Confirmation; AID 1347044, 2019; HEK293 hNpr1 cGMP GloSensor luminescence, ANP-stimulated; 1,400 tested, 76% active; Potency, µM (series often up to 57.6 µM), most hits filed as inhibitors; shares compounds with hNpr1 antagonist; calls by dose curve; note: nearly all actives have a fitted effect of over 70% in size
NPR2 antag: Natriuretic polypeptide receptor (hNpr2) antagonism - Subtype selectivity assay; shares compounds with hNpr1 antagonist; HEK293 hNpr2 GloSensor cGMP luminescence, CNP-stimulated; Potency, µM (series often up to 57.6 µM), hits mostly inhibitors; 1,400 tested, 67% active; AID 1347046, 2019; calls by dose curve; note: nearly all actives have a fitted effect of over 70% in size
FLuc inh counter: Natriuretic polypeptide receptor (hNpr1) antagonism - Confirmation firefly luciferase (FLuc) inhibition counterscreen; shares compounds with hNpr1 antagonist; purified FLuc enzyme, luminescence, Km substrate; Potency, µM (top dose mostly 57.6 µM), usual class: inhibitors; 1,400 tested, 0.7% active
GloSensor ctrl: Natriuretic polypeptide receptor (hNpr1) antagonism - Counterscreen GloSensor control cell line. Potency, µM (titrated, usually from 57.6 µM), most hits filed as inhibitors. 1,400 tested, 69% active. HEK293 GloSensor cGMP, SNP-stimulated, luminescence. shares compounds with hNpr1 antagonist; calls by dose curve; note: nearly all actives have a fitted effect of over 70% in size
Numbers stand for hits; 0 = inactive; ? = inconclusive; - = no result given. Unless noted, calls come from the whole dose curve; as a rule, active = well fitted curve in the direction sought with a large enough effect; inconclusive = small, poorly fitted or top-dose-only effect, or another doubt; inactive = no such curve, though single readings can be large; an effect the other way counts as inactive or inconclusive.

SMILES	3T3 cytotox	hNpr1 antagonist	HEK cytotox	Luciferase inh	GPT2 inhibitor	NPR1 antag cnf	NPR2 antag	FLuc inh counter	GloSensor ctrl
CC(=O)N1CCN(C(=O)[C@@H]2Cc3cn(Cc4cc(C)on4)c4cccc(c34)[C@H](CC(C)C)N2)CC1	0	0	0	0	0	-	-	-	-
COc1ccccc1-c1cccc(CN2CCC(N[S+](C)(=O)[O-])CC2)c1	?	-	?	-	0	-	-	-	-
CCN(CC1CCCN(CCc2cccc(OC)c2)C1)C(=O)c1cc(C)no1 (stereo unspecified)	0	0	0	0	0	-	-	-	-
OC1CC(c2cc(N3CCC(CCn4cccn4)CC3)ncn2)C1 (stereo unspecified)	?	7.9µM	?	0	0	14µM	12µM	0	9.7µM
CC1(NC(=O)C2CC2)CN(c2ccc(Oc3ccccc3)cc2)C1	0	20µM	?	0	0	18µM	22µM	0	16µM
CNC(=O)c1cc(-c2ccccc2C)cc2c1OCCN2Cc1cccnc1	?	?	?	0	0	?	?	0	0
COc1ccc(-c2noc(CC3CCN(C(=O)Cc4ccccc4OC)CC3)n2)cc1	?	?	?	0	0	22µM	19µM	0	22µM
O=C1NC(=NC2CCCCC2)C2(CCCN([S+](=O)([O-])c3cccc(C(F)(F)F)c3)C2)N1c1cccnc1 (stereo unspecified)	0	0	?	0	0	-	-	-	-
COc1cc(NC(=O)Cn2c(N(C)Cc3ccccc3)nc(C)cc2=O)cc(OC)c1OC	?	7.1µM	?	0	0	11µM	14µM	0	11µM
Cc1ccc(NC(=O)c2cc3n(n2)CC(c2ccc4c(c2)OCO4)OC3)cc1Cl (stereo unspecified)	?	?	?	0	0	?	?	0	0
CCc1ccc(S(=O)(=O)N2CCC(n3cnnc3CC)CC2)cc1	?	0	0	0	0	-	-	-	-
COc1cc(OC)cc(C(=O)N2CCCN(c3cc(-c4ccc(F)cc4)[nH]n3)CC2)c1	0	0	?	0	0	-	-	-	-
CC1(C)[C@H](Cc2cc(CN3CCN(c4ccccc4)CC3)on2)C[C@@H]1NC(=O)NCc1ccccc1	?	11µM	25µM	0	0	22µM	?	0	17µM
CCN(CC)CC(=O)N1CCCC(N2CCN(c3ccc(F)cc3)CC2)C1 (stereo unspecified)	0	0	0	0	0	-	-	-	-
O=C(COc1cccc(-n2cnnc2)c1)NC1CCCc2c1[nH]c1ccccc21 (stereo unspecified)	?	0	?	0	0	-	-	-	-
Cc1nc(N2CCC(NC(=O)Cc3ccccc3Cl)CC2)cc(C(F)(F)F)n1	?	10µM	?	0	0	19.3µM	17.2µM	0	10.9µM
O=C(NCC1CCCCC1)c1ccc2nnc(C3CCOCC3)n2c1	0	-	0	-	-	-	-	-	-
O=C(Cc1c[nH]c2ncc(-c3cccc(O)c3)cc12)N1CCOCC1	?	0	?	0	0	-	-	-	-
Cc1nn(CCC#N)c(C)c1[C@@H]1C=C[C@@H](NC(=O)NCc2ccccc2)C1	0	0	0	0	0	-	-	-	-
CN(C)c1cc(=O)c2ccnc(-c3ccccc3Oc3ccccc3)c2o1	?	0	?	0	0	-	-	-	-
Fc1ccc(-c2cnc3n2C[C@H](CNCc2ccccc2Cl)OC3)cc1	?	25.1µM	79.4µM	0	0	39.6µM	39.6µM	0	39.6µM
CC(=O)N1CCN(C(=O)C[C@@H]2CCNC[C@@H]2Cc2cc(-c3ccccc3)on2)CC1	0	0	0	0	0	-	-	-	-
CNC(=O)c1nc2cccnc2n(Cc2ccc(OC)cc2)c1=O	0	-	0	-	0	-	-	-	-
COc1ccc(NC(=O)O[C@@H]2CO[C@H]3[C@@H]2OC[C@@H]3NC(=S)Nc2ccc(Cl)cc2)cc1	?	13µM	45µM	0	0	24µM	?	0	24µM
Cc1c(CN(C)c2cc(C3CC(O)C3)nc(N)n2)[nH]c2ccccc12 (stereo unspecified)	?	0.63µM	0	0	0	0.43µM	0.86µM	0	0.43µM
SMILES	3T3 cytotox	hNpr1 antagonist	HEK cytotox	Luciferase inh	GPT2 inhibitor	NPR1 antag cnf	NPR2 antag	FLuc inh counter	GloSensor ctrl
O=C(NC1CCCN(CCn2nc3n(c2=O)CCCC3)C1)c1ccncc1 (stereo unspecified)	0	-	0	-	-	-	-	-	-
COc1cc2c(cc1OC)CN(c1cc(C3CC(O)C3)ncn1)CC2 (stereo unspecified)	?	?	?	?	0	-	-	-	-
COc1ccc(CC(=O)NCc2cc(C)cc3c(C)c(C)[nH]c23)c(OC)c1	?	0	?	0	0	-	-	-	-
CC(C)c1ccc(NC(=O)N[C@H]2CO[C@H]3[C@@H]2OC[C@H]3OC(=O)Nc2ccc(Oc3ccccc3)cc2)cc1	?	?	?	0	0	19µM	19µM	0	19µM
COC(=O)N1CCCN(c2nc3ncccc3o2)CC1	0	0	0	0	0	-	-	-	-
CCc1nc2c(c(-c3ccc(O)cc3)n1)CN(C(=O)c1ccc(OC)cc1)CC2	0	-	?	-	?	-	-	-	-
Fc1cccc(-c2cnc(Nc3cccnc3)c3c2CCO3)c1	?	0	?	0	0	-	-	-	-
Cc1nn2c(c1-c1ccccc1Oc1ccccc1)N(C(=O)Cc1ccc3c(c1)OCO3)CCC2	?	7.9µM	?	0	0	11µM	5.4µM	0	0
CS(=O)(=O)N1CCC(C2CCN(Cc3ccc4c(c3)CCO4)C2)CC1 (stereo unspecified)	0	0	0	0	0	-	-	-	-
